Measured values taken from ChEMBL document CHEMBL1961873, “Compounds: GSK PKIS; Assays: Nanosyn kinase panel” (2012).

Legend:
[1] = target: Leukocyte tyrosine kinase receptor (Homo sapiens) (UniProt P29376); conditions: at 1 µM;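 also: each value is the mean inhibition of LTK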
[2] = target: Tyrosine-protein kinase Lyn (Homo sapiens) (UniProt P07948); conditions: at 0.1 µM
[3] = target: Tyrosine-protein kinase Lyn (Homo sapiens) (UniProt P07948); conditions: at 1 µM
[4] = target: Tyrosine-protein kinase Lyn (Homo sapiens) (UniProt P07948); conditions: at 0.1 µM; remark: listed apart in the source
[5] = target: Tyrosine-protein kinase Lyn (Homo sapiens) (UniProt P07948); conditions: at 1 µM; remark: listed apart in the source
[6] = target: T1, Tyrosine-protein kinase Mer (Homo sapiens) (UniProt Q12866); conditions: at 0.1 µM
T1 sequence (whole entry): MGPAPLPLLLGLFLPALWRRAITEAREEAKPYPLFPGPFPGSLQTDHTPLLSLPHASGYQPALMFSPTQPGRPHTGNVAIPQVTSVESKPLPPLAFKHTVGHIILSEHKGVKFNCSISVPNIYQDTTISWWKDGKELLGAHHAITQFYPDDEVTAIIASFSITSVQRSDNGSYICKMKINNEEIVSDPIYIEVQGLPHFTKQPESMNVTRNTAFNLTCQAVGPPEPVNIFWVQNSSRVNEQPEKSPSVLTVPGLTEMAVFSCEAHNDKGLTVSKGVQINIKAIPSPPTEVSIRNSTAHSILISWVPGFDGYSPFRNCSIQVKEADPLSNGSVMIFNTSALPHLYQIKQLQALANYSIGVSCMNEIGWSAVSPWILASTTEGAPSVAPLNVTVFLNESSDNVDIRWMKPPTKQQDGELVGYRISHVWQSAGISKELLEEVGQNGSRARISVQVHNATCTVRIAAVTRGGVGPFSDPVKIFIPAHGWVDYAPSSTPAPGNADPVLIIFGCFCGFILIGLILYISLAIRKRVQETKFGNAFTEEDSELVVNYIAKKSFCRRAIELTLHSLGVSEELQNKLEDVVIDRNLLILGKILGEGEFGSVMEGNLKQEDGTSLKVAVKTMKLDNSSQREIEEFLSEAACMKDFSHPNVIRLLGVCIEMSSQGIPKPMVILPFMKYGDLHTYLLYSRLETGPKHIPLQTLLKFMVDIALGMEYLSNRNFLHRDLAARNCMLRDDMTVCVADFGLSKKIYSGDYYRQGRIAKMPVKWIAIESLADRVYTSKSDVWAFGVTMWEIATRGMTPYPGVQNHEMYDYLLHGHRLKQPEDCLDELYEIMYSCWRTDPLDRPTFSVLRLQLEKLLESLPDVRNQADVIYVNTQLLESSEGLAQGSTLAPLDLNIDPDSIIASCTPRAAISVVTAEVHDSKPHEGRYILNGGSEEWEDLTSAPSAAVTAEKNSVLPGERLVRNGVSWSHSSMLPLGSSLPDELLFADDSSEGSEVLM

[7] = target: T1, Tyrosine-protein kinase Mer (Homo sapiens); conditions: at 1 µM
[8] = target: Hepatocyte growth factor receptor (Homo sapiens) (UniProt P08581); conditions: at 0.1 µM
[9] = target: Hepatocyte growth factor receptor (Homo sapiens) (UniProt P08581); conditions: at 1 µM
[10] = target: T2, Muscle, skeletal receptor tyrosine-protein kinase (Homo sapiens) (UniProt O15146); conditions: at 0.1 µM
T2 sequence (whole entry): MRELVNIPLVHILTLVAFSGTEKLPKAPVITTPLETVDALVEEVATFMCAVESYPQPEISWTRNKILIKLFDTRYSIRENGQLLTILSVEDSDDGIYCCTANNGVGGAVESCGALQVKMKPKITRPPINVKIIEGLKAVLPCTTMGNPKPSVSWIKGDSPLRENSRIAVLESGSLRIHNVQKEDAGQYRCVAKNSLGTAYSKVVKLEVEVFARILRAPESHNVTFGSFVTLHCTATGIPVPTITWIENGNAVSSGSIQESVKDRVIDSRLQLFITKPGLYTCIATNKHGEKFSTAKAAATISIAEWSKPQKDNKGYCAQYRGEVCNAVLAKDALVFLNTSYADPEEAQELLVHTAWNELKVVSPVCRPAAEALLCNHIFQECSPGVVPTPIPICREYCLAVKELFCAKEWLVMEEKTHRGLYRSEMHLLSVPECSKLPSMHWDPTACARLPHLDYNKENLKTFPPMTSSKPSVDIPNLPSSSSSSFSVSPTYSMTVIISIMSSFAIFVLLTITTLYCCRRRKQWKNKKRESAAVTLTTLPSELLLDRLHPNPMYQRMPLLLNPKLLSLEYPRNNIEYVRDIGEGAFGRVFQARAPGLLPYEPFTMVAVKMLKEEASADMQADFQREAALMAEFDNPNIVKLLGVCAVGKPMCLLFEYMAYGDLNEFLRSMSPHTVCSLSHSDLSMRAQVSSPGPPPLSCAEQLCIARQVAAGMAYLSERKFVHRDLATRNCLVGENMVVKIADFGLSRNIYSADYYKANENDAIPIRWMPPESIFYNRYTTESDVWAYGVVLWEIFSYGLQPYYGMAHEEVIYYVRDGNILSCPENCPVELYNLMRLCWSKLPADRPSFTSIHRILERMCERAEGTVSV

[11] = target: T2, Muscle, skeletal receptor tyrosine-protein kinase (Homo sapiens); conditions: at 1 µM
[12] = target: Platelet-derived growth factor receptor alpha (Homo sapiens) (UniProt P16234); conditions: at 0.1 µM
Sequence of Platelet-derived growth factor receptor alpha (Homo sapiens) (P16234 whole entry): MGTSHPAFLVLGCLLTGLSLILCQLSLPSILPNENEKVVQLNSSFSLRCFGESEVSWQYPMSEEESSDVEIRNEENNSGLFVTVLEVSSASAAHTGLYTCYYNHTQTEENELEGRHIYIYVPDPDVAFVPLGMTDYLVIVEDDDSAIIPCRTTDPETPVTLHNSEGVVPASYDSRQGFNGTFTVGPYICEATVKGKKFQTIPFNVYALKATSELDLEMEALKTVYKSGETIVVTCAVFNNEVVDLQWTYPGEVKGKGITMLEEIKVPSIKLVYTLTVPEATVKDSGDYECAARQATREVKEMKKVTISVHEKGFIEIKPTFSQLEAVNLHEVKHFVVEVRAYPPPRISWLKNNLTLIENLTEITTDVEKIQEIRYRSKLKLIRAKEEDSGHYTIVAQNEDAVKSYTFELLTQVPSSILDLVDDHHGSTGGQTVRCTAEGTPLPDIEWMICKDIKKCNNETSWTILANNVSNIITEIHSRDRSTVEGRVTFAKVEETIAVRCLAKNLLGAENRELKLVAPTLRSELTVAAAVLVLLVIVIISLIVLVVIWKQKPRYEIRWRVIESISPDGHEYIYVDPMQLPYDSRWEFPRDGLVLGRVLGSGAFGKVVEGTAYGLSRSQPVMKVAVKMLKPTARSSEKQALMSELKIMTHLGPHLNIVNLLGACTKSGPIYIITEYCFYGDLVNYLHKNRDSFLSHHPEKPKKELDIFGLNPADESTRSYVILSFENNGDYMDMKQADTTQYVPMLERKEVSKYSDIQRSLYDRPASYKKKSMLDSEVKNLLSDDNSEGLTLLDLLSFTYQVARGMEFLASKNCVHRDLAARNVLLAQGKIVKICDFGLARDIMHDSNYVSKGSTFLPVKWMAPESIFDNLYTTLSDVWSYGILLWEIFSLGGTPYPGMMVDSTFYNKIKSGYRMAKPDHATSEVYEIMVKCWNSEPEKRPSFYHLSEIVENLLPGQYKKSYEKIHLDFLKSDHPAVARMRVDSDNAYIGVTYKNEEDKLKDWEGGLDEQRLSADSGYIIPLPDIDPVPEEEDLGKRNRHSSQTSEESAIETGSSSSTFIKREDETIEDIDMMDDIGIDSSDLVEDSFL

[13] = target: Platelet-derived growth factor receptor alpha (Homo sapiens) (UniProt P16234); conditions: at 1 µM
[14] = system: Platelet-derived growth factor receptor alpha (Homo sapiens), P16234 [D842V]; conditions: at 0.1 µM
[15] = system: Platelet-derived growth factor receptor alpha (Homo sapiens), P16234 [D842V]; conditions: at 1 µM
[16] = system: Platelet-derived growth factor receptor alpha (Homo sapiens), P16234 [T674I]; conditions: at 0.1 µM
Sequence of Platelet-derived growth factor receptor alpha (Homo sapiens), P16234 [T674I] (P16234 whole entry T674I): as the sequence (P16234 whole entry) above, with T674I counted along it

[17] = system: Platelet-derived growth factor receptor alpha (Homo sapiens), P16234 [T674I]; conditions: at 1 µM
[18] = system: Platelet-derived growth factor receptor alpha (Homo sapiens), P16234 [V561D]; conditions: at 0.1 µM
[19] = system: Platelet-derived growth factor receptor alpha (Homo sapiens), P16234 [V561D]; conditions: at 1 µM
[20] = target: Platelet-derived growth factor receptor beta (Homo sapiens) (UniProt P09619); conditions: at 0.1 µM;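 also: reported value is the mean percent inhibition of the kinase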
Sequence of Platelet-derived growth factor receptor beta (Homo sapiens) (P09619 whole entry): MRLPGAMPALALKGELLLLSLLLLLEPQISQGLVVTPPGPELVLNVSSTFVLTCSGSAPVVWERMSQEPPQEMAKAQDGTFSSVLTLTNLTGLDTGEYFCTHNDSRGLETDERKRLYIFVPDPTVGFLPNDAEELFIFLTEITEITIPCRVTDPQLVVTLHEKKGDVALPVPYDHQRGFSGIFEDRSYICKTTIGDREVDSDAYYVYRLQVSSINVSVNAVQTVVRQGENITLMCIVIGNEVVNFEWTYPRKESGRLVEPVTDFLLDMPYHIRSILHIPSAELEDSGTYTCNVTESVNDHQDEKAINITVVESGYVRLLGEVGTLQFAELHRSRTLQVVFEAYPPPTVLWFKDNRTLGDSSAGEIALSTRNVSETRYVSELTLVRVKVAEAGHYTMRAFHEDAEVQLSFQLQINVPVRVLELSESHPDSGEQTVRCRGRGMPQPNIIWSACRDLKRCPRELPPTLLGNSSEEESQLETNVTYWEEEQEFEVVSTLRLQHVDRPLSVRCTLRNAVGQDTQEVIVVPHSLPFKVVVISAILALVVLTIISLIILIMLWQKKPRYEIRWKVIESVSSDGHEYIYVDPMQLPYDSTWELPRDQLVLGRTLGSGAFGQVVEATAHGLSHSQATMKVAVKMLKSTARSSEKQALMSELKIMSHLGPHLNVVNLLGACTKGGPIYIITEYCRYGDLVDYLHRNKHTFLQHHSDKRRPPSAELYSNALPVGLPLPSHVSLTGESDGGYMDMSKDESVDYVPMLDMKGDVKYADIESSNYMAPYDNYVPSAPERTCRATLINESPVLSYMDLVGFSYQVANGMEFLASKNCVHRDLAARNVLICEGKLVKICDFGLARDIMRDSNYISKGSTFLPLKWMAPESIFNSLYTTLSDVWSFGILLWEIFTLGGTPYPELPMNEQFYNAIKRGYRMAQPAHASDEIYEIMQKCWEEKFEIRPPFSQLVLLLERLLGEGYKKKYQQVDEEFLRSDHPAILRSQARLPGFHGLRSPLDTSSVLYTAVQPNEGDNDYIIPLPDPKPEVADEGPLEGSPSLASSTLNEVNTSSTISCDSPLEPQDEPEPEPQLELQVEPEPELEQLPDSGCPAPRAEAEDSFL

Sequence of Leukocyte tyrosine kinase receptor (Homo sapiens) (P29376 whole entry): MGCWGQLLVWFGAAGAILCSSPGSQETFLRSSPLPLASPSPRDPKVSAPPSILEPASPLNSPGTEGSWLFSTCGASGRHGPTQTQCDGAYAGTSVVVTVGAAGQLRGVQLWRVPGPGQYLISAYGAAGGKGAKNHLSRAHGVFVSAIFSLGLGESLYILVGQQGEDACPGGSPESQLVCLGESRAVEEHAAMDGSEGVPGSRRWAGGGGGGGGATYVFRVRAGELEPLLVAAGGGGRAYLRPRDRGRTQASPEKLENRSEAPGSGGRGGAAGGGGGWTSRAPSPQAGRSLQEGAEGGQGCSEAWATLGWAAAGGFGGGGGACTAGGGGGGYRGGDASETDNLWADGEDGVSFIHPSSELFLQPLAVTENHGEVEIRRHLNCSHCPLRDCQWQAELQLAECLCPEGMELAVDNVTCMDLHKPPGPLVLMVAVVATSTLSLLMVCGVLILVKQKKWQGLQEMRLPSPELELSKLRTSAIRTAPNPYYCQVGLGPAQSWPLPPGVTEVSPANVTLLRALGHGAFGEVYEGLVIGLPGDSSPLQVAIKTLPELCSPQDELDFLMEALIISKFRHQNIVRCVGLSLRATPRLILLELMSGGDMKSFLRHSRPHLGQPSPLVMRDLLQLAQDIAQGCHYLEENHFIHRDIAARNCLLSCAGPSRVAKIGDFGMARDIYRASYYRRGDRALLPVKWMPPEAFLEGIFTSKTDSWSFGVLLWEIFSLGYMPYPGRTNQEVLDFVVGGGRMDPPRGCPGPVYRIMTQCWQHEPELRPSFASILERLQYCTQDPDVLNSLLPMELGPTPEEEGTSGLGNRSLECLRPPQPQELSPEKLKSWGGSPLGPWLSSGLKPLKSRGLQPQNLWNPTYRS
Sequence of Tyrosine-protein kinase Lyn (Homo sapiens) (P07948 2-512 limits assumed): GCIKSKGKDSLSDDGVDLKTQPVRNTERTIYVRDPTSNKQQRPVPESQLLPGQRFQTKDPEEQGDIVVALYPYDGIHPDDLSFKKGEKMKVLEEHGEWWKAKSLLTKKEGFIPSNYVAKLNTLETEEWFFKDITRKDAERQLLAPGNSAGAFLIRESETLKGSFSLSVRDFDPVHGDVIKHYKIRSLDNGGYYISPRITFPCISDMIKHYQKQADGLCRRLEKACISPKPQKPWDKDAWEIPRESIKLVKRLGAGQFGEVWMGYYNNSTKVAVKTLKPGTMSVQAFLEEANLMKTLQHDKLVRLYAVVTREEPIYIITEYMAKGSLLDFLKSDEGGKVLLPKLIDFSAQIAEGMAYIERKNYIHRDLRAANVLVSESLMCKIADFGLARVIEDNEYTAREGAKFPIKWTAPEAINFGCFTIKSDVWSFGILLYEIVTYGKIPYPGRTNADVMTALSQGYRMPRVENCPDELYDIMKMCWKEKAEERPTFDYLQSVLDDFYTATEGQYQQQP

| Structure (SMILES) | inhibition [1] [%] | inhibition [2] [%] | inhibition [3] [%] | inhibition [4] [%] | inhibition [5] [%] | inhibition [6] [%] | inhibition [7] [%] | inhibition [8] [%] | inhibition [9] [%] | inhibition [10] [%] | inhibition [11] [%] | inhibition [12] [%] | inhibition [13] [%] | inhibition [14] [%] | inhibition [15] [%] | inhibition [16] [%] | inhibition [17] [%] | inhibition [18] [%] | inhibition [19] [%] | inhibition [20] [%] |
| --- | --- | --- | --- | --- | --- | --- | --- | --- | --- | --- | --- | --- | --- | --- | --- | --- | --- | --- | --- | --- |
| COc1cc2c(cc1Nc1nc(Nc3ccsc3C(N)=O)c3cc[nH]c3n1)N(C(=O)CN(C)C)CCC2(C)C | 96.3 | 4.53 | 4.24 | 2.04 | 2.4 | 3.14 | 16.1 | 5.6 | 23.1 | 14.8 | 62.4 | 21.6 | 63.2 | 5.04 | 20.5 | 8.69 | 16.9 | 13.1 | 46.1 | 15.1 |
| Fc1ccc(-c2cc(-c3c[nH]nc3-c3ccccn3)ccn2)cc1 | 5.88 | 6.32 | 8.49 | 5.14 | 7.44 | 1.96 | 2 | 6.72 | 8.44 | 2.06 | -0.34 | 5.93 | 19.8 | 4.02 | 21.2 | 5.49 | 10.1 | 4.91 | 11.8 | 3.85 |
| O=S(=O)(CCNCc1ccc(-c2ccc3ncnc(Nc4ccc(OCc5cccc(F)c5)c(Cl)c4)c3c2)o1)c1ccccc1 | 5.42 | 6.84 | 7.64 | 3.9 | 4.05 | 3.42 | 7.37 | -0.44 | 6.95 | 6.83 | 5.15 | 11.9 | 19 | 3.35 | 6.47 | 7.8 | 12.8 | 3.09 | 8.1 | 5.51 |
| COc1cccc(-n2ncc3c(N/N=C/c4ccc(F)cc4)ncnc32)c1 | 3.69 | 19.6 | 48.7 | 14.6 | 43.9 | 3.7 | 5.19 | 2.87 | 16.6 | 3.89 | 9.49 | 15.8 | 42.1 | 9.48 | 45.4 | 9.07 | 29.6 | 8.4 | 37.1 | 12.8 |
| CC(C)(CO)CNC(=O)c1ccc2c(c1)/C(=N/Nc1ccc(S(N)(=O)=O)cc1)C(=O)N2 | -1.87 | -1.12 | 9.87 | -1.58 | 8.71 | -2.26 | 1.33 | 9.65 | 9.33 | 3.03 | 21.6 | 18.7 | 62.5 | 23.2 | 77.3 | -0.15 | 6.93 | 15.7 | 65.4 | 38.7 |
| CNC(=O)c1cncc(/C=C/c2ccccc2Cl)c1 | 1 | 1.6 | 11.3 | 1.83 | 8.12 | 3.56 | 2.42 | 3.72 | 4.48 | 0.71 | 8.03 | 7.6 | 19.1 | -1.08 | 4.93 | 2.9 | 2.13 | 4.99 | 23.1 | 7.75 |
| NS(=O)(=O)c1ccc(N/N=C2\C(=O)Nc3ccc4ncccc4c32)cc1 | 10.1 | 8.74 | 44.3 | 6.92 | 40 | 1.59 | 17.5 | 4.71 | 19.4 | 11.3 | 49.5 | 58.9 | 82.2 | 63.4 | 92.3 | 16.7 | 73.6 | 54.5 | 92.4 | 63.2 |
| CCOc1ccc2c(-c3ccnc(Nc4cccc(C(F)(F)F)c4)n3)cnn2n1 | 1.96 | 4.33 | 4.33 | 3.97 | 3.17 | 0.97 | 3.35 | 3.01 | 3.51 | 2.25 | 1.27 | 9.61 | 27.3 | 2.8 | 10.2 | 3.74 | 9.48 | 2.96 | 15.9 | 7.67 |
| COc1ccc(-c2oc3ncnc(N)c3c2-c2ccc(NC(=O)Nc3cc(C(F)(F)F)ccc3F)cc2)cc1 | 11.2 | 48.4 | 94.8 | 43.3 | 93.2 | 11.7 | 66.5 | 9.34 | 63.2 | 96.6 | 101 | 38.6 | 88.9 | 6.4 | 54.4 | 18 | 72.1 | 26.6 | 86.2 | 20.2 |
| CN(C)CCOc1ccc(-c2nc(-c3ccncc3)c(-c3ccc4c(c3)CC/C4=N\O)[nH]2)cc1 | 8.56 | 6.26 | 8.56 | 2.81 | 6.8 | 0.89 | 4.76 | 3.76 | 13.3 | 2.95 | 3.72 | 8.1 | 15.9 | 0.79 | 3.47 | 3.47 | 8.38 | 2.97 | 5.35 | 4.84 |
| CCc1nn2ncccc2c1-c1ccnc(NC2CC2)n1 | 3.47 | 2.13 | 2.84 | 2.22 | 3.39 | 3.92 | 4.58 | 6.93 | 4.86 | 1.52 | 3.55 | 4.59 | 8.05 | 1.28 | 5.3 | 4.48 | 5.6 | 3.69 | 5.92 | 4.03 |
| CC(C)COC(=O)c1ccc2c(c1)/C(=C/Nc1ccc(S(N)(=O)=O)cc1)C(=O)N2 | 4.2 | 2.35 | 24.3 | 0.51 | 20.4 | 2.14 | 4.37 | -4.39 | 13.3 | 7.69 | 51.3 | 53.2 | 84.3 | 60.7 | 93.1 | 4.41 | 38.9 | 44.7 | 88.4 | 66.3 |
| CS(=O)(=O)CCNCc1coc(-c2ccc3ncnc(Nc4ccc(OCc5ccccc5)cc4)c3c2)c1 | 11.4 | 3.61 | 8.56 | 3.96 | 6.66 | 5.03 | 29.9 | 9.58 | 9.58 | 2.22 | 4.59 | 7.28 | 11.5 | 3.71 | 4.82 | 3.65 | 6.58 | 3.61 | 12.8 | 3.03 |
